According to PubChem BioAssay (NCATS):
“And” between values parts separate entries of the source, which are not always exact repeats. Equal entries are not always repeated. Inconclusive results are not listed. The source made the active and inactive calls. Calls come from the whole dose curve; as a rule, active = well fitted cell-killing curve with a large enough effect; inconclusive = small, poorly fitted or top-dose-only effect, or effect the other way; inactive = no such curve, though single readings can be large or run the other way.

Assays:
[1] = Quantitative High-Throughput drug screen in 47 multiple myeloma cell lines against the NCATS MIPE library collection: KMS34_JCRB cell viability assay (AID 1918985); note: nearly all actives have a fitted effect of over 40% in size
Summary of the method: (§1)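 Cells were exposed to library compounds for 48 hours, after which ATP was measured by CellTiter-Glo. Signal was taken as median relative luminescence units.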

[2] = Quantitative High-Throughput drug screen in 47 multiple myeloma cell lines against the NCATS MIPE library collection: OCIMY7_PLB cell viability assay (AID 1918987); note: nearly all actives have a fitted effect of over 65% in size
Summary of the method: as §1

[3] = Quantitative High-Throughput drug screen in 47 multiple myeloma cell lines against the NCATS MIPE library collection: UTMC2_PLB cell viability assay (AID 1919868); details: CellTiter-Glo ATP luminescence, 48 h; viability (% of DMSO control): at 45.8 µM (top of the series); note: nearly all actives have a fitted effect of over 55% in size;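 for viability (% of DMSO control): 100% = DMSO-only wells and 0% = media-only wells without cells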
Summary of the method: as §1

[4] = Quantitative High-Throughput drug screen in 47 multiple myeloma cell lines against the NCATS MIPE library collection: OPM1_PLB cell viability assay (AID 1918989); note: nearly all actives have a fitted effect of over 40% in size
Summary of the method: as §1

[5] = Quantitative High-Throughput drug screen in 47 multiple myeloma cell lines against the NCATS MIPE library collection: SKMM1_PLB cell viability assay (AID 1919863); details: SKMM1 myeloma viability, CellTiter-Glo ATP, 48 h; viability: stronger effect = lower value; note: nearly all actives have a fitted effect of over 35% in size
Summary of the method: as §1

[6] = Quantitative High-Throughput drug screen in 47 multiple myeloma cell lines against the NCATS MIPE library collection: U266_ATCC cell viability assay (AID 1919864); note: nearly all actives have a fitted effect of over 35% in size;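 for viability (% of DMSO control): 0% = media-only wells without cells and 100% = DMSO-only wells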
Summary of the method: as §1

[7] = Quantitative High-Throughput drug screen in 47 multiple myeloma cell lines against the NCATS MIPE library collection: XG6_PLB cell viability assay (AID 1919865); note: nearly all actives have a fitted effect of over 40% in size
Summary of the method: as §1

[8] = Quantitative High-Throughput drug screen in 47 multiple myeloma cell lines against the NCATS MIPE library collection: XG1_PLB cell viability assay (AID 1919866); note: nearly all actives have a fitted effect of over 35% in size
Summary of the method: as §1

[9] = Quantitative High-Throughput drug screen in 47 multiple myeloma cell lines against the NCATS MIPE library collection: OCIMY5_PLB cell viability assay (AID 1918988); note: nearly all actives have a fitted effect of over 65% in size
Summary of the method: as §1

[10] = Quantitative High-Throughput drug screen in 47 multiple myeloma cell lines against the NCATS MIPE library collection: VP6_DJ cell viability assay (AID 1919867); note: nearly all actives have a fitted effect of over 40% in size
Summary of the method: as §1
Potency is the fitted concentration of half-maximal effect.

CCOc1cc(C(=O)Nc2ccc(Cl)c(-c3nc4ccccc4[nH]3)c2)cc(OCC)c1OCC
inactive: Potency [1] | Potency [3]
active: Potency [2] 0.418 µM

Fc1ccc(Cl)cc1-c1nc(Nc2ccncc2)c2nccnc2n1
active: Potency [1] 1.32 µM | Potency [4] 14.8 µM | Potency [7] 3.32 µM
inactive: Potency [2] | viability [5] 120% | Potency [6] | Potency [8]

CN(C)c1ccc(Nc2nc(N)n(C(=O)c3c(F)cccc3F)n2)cc1
active: Potency [1] 2.35 µM | Potency [2] 2.35 µM | Potency [9] 11.8 µM | Potency [4] 5.26 µM | Potency [6] 18.7 µM | Potency [7] 3.72 µM | Potency [8] 0.935 µM | Potency [10] 16.6 µM

CCOc1ccc(Cc2cc([C@@H]3O[C@H](CO)[C@@H](O)[C@H](O)[C@@H]3O)ccc2Cl)cc1
active: Potency [2] 3.72 µM | Potency [4] 14.8 µM | Potency [10] 16.6 µM
inactive: Potency [1] | Potency [9] | Potency [6]

Cc1ccnc(NS(=O)(=O)c2ccc(NC(=O)Nc3ccc(S(=O)(=O)Nc4nccc(C)n4)cc3)cc2)n1
active: Potency [2] 23.5 µM | Potency [4] 18.7 µM | Potency [7] 4.18 µM | Potency [10] 2.64 µM
inactive: Potency [1]

Cc1c(CN2CCN(C(=O)C(C)C)CC2)sc2c(N3CCOCC3)nc(-c3cnc(N)nc3)nc12
active: Potency [1] 0.0296 µM | Potency [2] 1.66 µM | Potency [4] 0.118 µM | Potency [5] 0.148 µM | Potency [6] 0.372 µM | Potency [7] 0.132 µM | Potency [8] 0.0662 µM | Potency [10] 0.105 µM | Potency [3] 0.0526 µM

Cc1cnc(NC(=O)C2=C(O)c3ccccc3S(=O)(=O)N2C)s1
inactive: Potency [1] | Potency [9] | Potency [4]

C#Cc1cccc(Nc2ncnc3cc(OCCOC)c(OCCOC)cc23)c1
active: Potency [1] 11.8 µM | Potency [2] 0.833 µM | Potency [9] 5.9 µM | Potency [6] 13.2 µM | Potency [3] 4.18 µM

COc1ccc(-c2oc3cc(OC)ccc3c2C(=O)c2ccc(C#N)cc2)cc1
active: Potency [2] 14.8 µM | Potency [6] 16.6 µM | Potency [8] 8.33 µM
inactive: Potency [1] | Potency [9] | Potency [4]

CCOc1cc(N2CCC(O)CC2)ccc1Nc1ncc2c(n1)N(C)c1ccccc1C(=O)N2C
active: Potency [1] 10.5 µM | Potency [2] 6.62 µM | Potency [9] 14.8 µM | Potency [4] 2.96 µM | Potency [5] 11.8 µM | Potency [8] 5.9 µM | Potency [10] 2.09 µM

CO[C@@H]1[C@H](N(C)C(=O)c2ccccc2)C[C@H]2O[C@]1(C)n1c3ccccc3c3c4c(c5c6ccccc6n2c5c31)C(=O)NC4
active: Potency [1] 1.32 µM | Potency [2] 0.235 µM | Potency [9] 1.48 µM | Potency [4] 1.18 µM | Potency [5] 8.33 µM | Potency [6] 3.72 µM | Potency [7] 0.372 µM | Potency [8] 0.935 µM | Potency [10] 0.418 µM | Potency [3] 0.935 µM

CC(C)(N)C(=O)N[C@H](COCc1ccccc1)C(=O)N1CCC2(CC1)CN(S(C)(=O)=O)c1ccccc12
active: Potency [1] 14.8 µM | Potency [9] 16.6 µM

COc1ccc(-c2ccc3c(N4CCOC[C@H]4C)nc(N4CCOC[C@H]4C)nc3n2)cc1CO
active: Potency [1] 0.0209 µM | Potency [2] 0.209 µM | Potency [4] 0.0148 µM | Potency [5] 0.0148 µM | Potency [6] 0.0074 µM | Potency [7] 0.0148 µM | Potency [10] 0.0066 µM | Potency [3] 0.001 µM

NS(=O)(=O)c1cc2c(cc1Cl)NC=NS2(=O)=O
inactive: Potency [1] | Potency [2] | Potency [9] | Potency [6] | Potency [10]

O=c1[nH]cnc2[nH]ncc12
inactive: Potency [1] | Potency [2] | Potency [6] | Potency [8]

CNCc1ccc(-c2[nH]c3cc(F)cc4c3c2CCNC4=O)cc1
inactive: Potency [1] | Potency [9] | Potency [4]

O=C(O)[C@@H](c1ccc(OCc2ccc3ccccc3n2)cc1)C1CCCC1
active: Potency [2] 5.9 µM | Potency [8] 5.26 µM | Potency [10] 5.9 µM
inactive: Potency [1] | Potency [4] | viability [5] 106% | Potency [6]

COc1c(Cl)cc2c([nH]c3cnccc32)c1NC(=O)c1cccnc1C
active: Potency [1] 3.32 µM | Potency [2] 2.09 µM | Potency [4] 2.96 µM | Potency [5] 6.62 µM | Potency [7] 0.166 µM | Potency [8] 0.372 µM

CC(=O)Oc1ccccc1C(=O)O
active: Potency [2] 5.26 µM | Potency [9] 5.26 µM | Potency [6] 7.43 µM | Potency [8] 5.26 µM
inactive: Potency [1] | Potency [4] | viability [5] 129%

Cc1cc([C@@H](C)Nc2ccccc2C(=O)O)c2nc(N3CCOCC3)cc(=O)n2c1
active: Potency [1] 2.7 µM | Potency [2] 2.15 µM | Potency [9] 38.2 µM | Potency [4] 17.1 µM | Potency [5] 27 µM | Potency [6] 5.4 µM | Potency [8] 4.29 µM | Potency [10] 9.59 µM | Potency [3] 3.82 µM

Cc1cc2c(C(C)C)c(O)c(O)c(C=O)c2c(O)c1-c1c(C)cc2c(C(C)C)c(O)c(O)c(C=O)c2c1O
active: Potency [1] 11.8 µM | Potency [2] 8.33 µM | Potency [9] 14.8 µM | Potency [4] 10.5 µM | Potency [5] 29.6 µM | Potency [8] 8.33 µM | Potency [10] 5.9 µM | Potency [3] 5.9 µM

COc1ccc([C@@H]2CC(=O)c3c(O)cc(O[C@@H]4O[C@H](CO[C@@H]5O[C@@H](C)[C@H](O)[C@@H](O)[C@@H]5O)[C@@H](O)[C@H](O)[C@@H]4O)cc3O2)cc1O
active: Potency [2] 6.62 µM | Potency [9] 13.2 µM | Potency [7] 5.9 µM | Potency [8] 4.18 µM
inactive: Potency [1] | Potency [4] | viability [5] 111% and 110% | Potency [6] | Potency [10]

CS(=O)(=O)c1ccc(C(=O)Nc2ccc(Cl)c(-c3ccccn3)c2)c(Cl)c1
inactive: Potency [1] | viability [5] 129%
active: Potency [2] 14.8 µM | Potency [4] 18.7 µM | Potency [8] 1.66 µM

CN1CCN(CCCN2c3ccccc3Sc3ccc(C(F)(F)F)cc32)CC1
inactive: Potency [1] | Potency [9] | viability [5] 123%
active: Potency [2] 5.9 µM | Potency [4] 26.4 µM | Potency [6] 1.66 µM | Potency [7] 1.05 µM | Potency [8] 1.18 µM | Potency [10] 2.09 µM | Potency [3] 10.5 µM

CCC(=O)N[C@H]1CC[C@H](C(=O)N(C)c2ccc(-c3nc4ccccc4o3)cc2)C1
active: Potency [2] 8.33 µM | Potency [7] 8.33 µM | Potency [8] 6.62 µM | Potency [10] 14.8 µM
inactive: Potency [1] | viability [5] 132%

S=C(NCc1ccc2c(c1)OCO2)N1CCN(c2ncnc3c2oc2ccccc23)CC1
active: Potency [2] 4.29 µM | Potency [4] 2.41 µM | Potency [6] 12.1 µM | Potency [7] 2.41 µM | Potency [8] 0.96 µM | Potency [10] 0.96 µM
inactive: Potency [1]

CN(C)c1ccc(C2Nc3ccc4ccccc4c3C3=C2C(=O)CC(C)(C)C3)cc1Br (stereo not drawn)
inactive: Potency [1] | Potency [6]
active: Potency [2] 0.935 µM | Potency [9] 23.5 µM

CN[C@@H](C)C(=O)N[C@H]1CCCC[C@H]2CC[C@@H](C(=O)N[C@@H](c3ccccc3)c3cn(CCCCc4ccc(CCCCn5cc([C@@H](NC(=O)[C@@H]6CC[C@@H]7CCCC[C@H](NC(=O)[C@H](C)NC)C(=O)N76)c6ccccc6)nn5)cc4)nn3)N2C1=O
active: Potency [2] 0.001 µM | Potency [4] 16.6 µM | Potency [5] 0.0037 µM | Potency [7] 20.9 µM | Potency [8] 23.5 µM | Potency [10] 18.7 µM
inactive: Potency [1]

COc1ccc(CC2=NN3C([C@@H](CCc4ccccc4)[C@@H](C)O)=NC(C)C3C(=O)N2)cc1OC (stereo partly drawn)
active: Potency [4] 2.64 µM
inactive: Potency [1] | Potency [2] | Potency [9] | viability [5] 138% | Potency [6] | Potency [8]

O=C(c1cc(Cc2n[nH]c(=O)c3ccccc23)ccc1F)N1CCN(C(=O)C2CC2)CC1
active: Potency [2] 2.64 µM | Potency [7] 13.2 µM | Potency [3] 10.5 µM
inactive: Potency [1] | Potency [4] | viability [5] 93.3%

COc1ccc2nc(S(=O)Cc3ncc(C)c(OC)c3C)[nH]c2c1 (stereo not drawn)
active: Potency [2] 16.6 µM | Potency [10] 16.6 µM | viability (% of DMSO control) [3] 120%
inactive: Potency [1]

Cc1cc(SCc2sc(-c3ccc(C(F)(F)F)cc3)nc2C)ccc1OCC(=O)O
active: Potency [2] 20.9 µM | Potency [9] 3.72 µM | Potency [5] 16.6 µM
inactive: Potency [1]

CCN(CC)CCCC(C)Nc1nc(C)cc(Nc2ccc3nc(C)cc(N)c3c2)n1 (stereo not drawn)
active: Potency [2] 8.33 µM | Potency [10] 3.72 µM
inactive: Potency [1] | viability [5] 123%

CCCS(=O)(=O)Nc1ccc(F)c(C(=O)c2c[nH]c3ncc(Cl)cc23)c1F
active: Potency [2] 1.32 µM | Potency [4] 18.7 µM | Potency [6] 11.8 µM | Potency [7] 10.5 µM | Potency [8] 18.7 µM | Potency [10] 14.8 µM
inactive: Potency [1] | viability [5] 122%

OC(CCN1CCCCC1)(c1ccccc1)C1CC2C=CC1C2 (stereo not drawn)
inactive: Potency [1] | Potency [9] | Potency [4] | Potency [6] | Potency [7] | Potency [8] | Potency [10]

COc1ccc(-c2c(-c3ccc(O)cc3O)n[nH]c2C)cc1
active: Potency [4] 30.3 µM | Potency [10] 34 µM
inactive: Potency [1] | viability [5] 137% | Potency [6]

Clc1cccc(Cl)c1NC1=NCCN1
active: Potency [10] 5.26 µM
inactive: Potency [1] | Potency [4] | Potency [6] | Potency [8]

CCn1cc(C(=O)O)c(=O)c2cc(F)c(N3CCNC(C)C3)c(F)c21 (stereo not drawn)
inactive: Potency [1] | Potency [9] | viability [5] 140% | Potency [8] | Potency [10]
active: Potency [4] 11.8 µM

COc1ccccc1-c1cccc(-c2c(O)c3cc(C#N)c(Cl)cc3[nH]c2=O)c1
inactive: Potency [1] | viability [5] 104% | Potency [6]
active: Potency [7] 34 µM | Potency [10] 21.5 µM

O=c1n(CCCN2CCN(c3cccc(Cl)c3)CC2)nc2ccccn12
inactive: Potency [1] | Potency [4] | Potency [8] | Potency [3]

O=C(O)COCCN1CCN(C(c2ccccc2)c2ccc(Cl)cc2)CC1 (stereo not drawn)
inactive: Potency [1] | Potency [9] | viability [5] 122% | Potency [6] | Potency [8] | Potency [10] | Potency [3]
